# In PubChem BioAssay (NCATS):
# Inconclusive results are not listed. Unmarked numbers belong to inactive results. Activity calls are given as the source filed them. The call rests on the fitted dose curve; in most records, active means well fitted activation curve with a large enough effect; inconclusive means small, poorly fitted or top-dose-only effect; inactive means no such curve, though single readings can be large or run the other way.
# Biological target: Cellular tumor antigen p53 (Homo sapiens) (UniProt P04637)
# Assay: Primary qHTS for small molecule compounds that upregulate eGFP-tagged delta133p53alpha (in N-terminal) cells. (AID 2060322); further: nearly all actives have a fitted effect of over 75% in size;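 on activation: series mostly up to about 56 µM; 0% = DMSO vehicle and 100% = reference activator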
# Conditions: NCI-H358 eGFP-delta133p53alpha fluorescence, 24 h; activation: active compounds read high
# How it was run: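 NCI-H358 cells pre-induced 24 h with 10 ng/ml doxycycline to express N-terminal eGFP-delta133p53alpha, then dosed 24 h at 37C without doxycycline; fixed, Hoechst-stained, GFP intensity by laser scanning cytometry, normalized to DMSO (0%) and 57.5 uM 5-azacytidine (100%).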
# Potency means the concentration at half of the fitted maximal effect.
# Sequence of Cellular tumor antigen p53 (Homo sapiens) (P04637 whole entry, looked up): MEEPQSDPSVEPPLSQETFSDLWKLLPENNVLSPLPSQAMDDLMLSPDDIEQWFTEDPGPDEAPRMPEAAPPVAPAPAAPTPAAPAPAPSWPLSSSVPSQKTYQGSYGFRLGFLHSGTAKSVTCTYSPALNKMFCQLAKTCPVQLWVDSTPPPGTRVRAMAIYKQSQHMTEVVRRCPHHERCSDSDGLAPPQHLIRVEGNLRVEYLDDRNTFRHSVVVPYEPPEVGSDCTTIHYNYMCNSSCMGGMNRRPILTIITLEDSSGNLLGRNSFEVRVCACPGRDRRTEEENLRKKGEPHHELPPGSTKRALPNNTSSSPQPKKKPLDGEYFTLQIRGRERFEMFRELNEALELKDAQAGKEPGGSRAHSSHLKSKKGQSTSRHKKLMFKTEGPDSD
Structure (SMILES),activation,Potency
CC(O)=C(C#N)C(=O)Nc1cc(Br)ccc1Br,1.6%,
C=C[C@@H]1CN2CCC1C[C@H]2[C@H](O)c1ccnc2ccccc12 (stereo not given in full),-4.83%,
O=C(O)COc1nc(Cl)c(Cl)cc1Cl,6.21%,
CC(Cc1ccccc1)NCc1ccccc1Cl (stereo not given),16.4%,
c1cc2ccc3cccc4ccc(c1)c2c34,0%,
CC1NCCOC1c1ccccc1 (stereo not given),9.6%,
C[C@]12CCC(=O)C(O)=C1CC[C@@H]1[C@H]3CCC(=O)[C@@]3(C)CC[C@@H]12,-8.48%,
CCN(CC)CCc1c[nH]c2ccccc12,-8.47%,
C[C@]12COC(=O)C[C@@H]1CC[C@@H]1[C@H]2CC[C@@]2(C)[C@H]1CC[C@]2(C)O,-15.3%,
ClCCCN1CCN(c2cccc(Cl)c2)CC1,-2.82%,
CC1=C(C(=O)O)N2C(=O)[C@@H](N)[C@H]2SC1,-3.35%,
Clc1ccccc1N1CCNCC1,28.8%,
CC(C)N[C@@H]1CCn2c(=O)[nH]c3cccc(c32)[C@@H]1O,13.7%,
CC[N+]1(C)CCCC(OC(=O)C(O)(c2ccccc2)c2ccccc2)C1 (stereo not given),8.47%,
CN1C(=O)NC(=O)C(C)(C2=CCCCC2)C1=O (stereo not given),3.35%,
CCC1(CC)C(=O)C=CNC1=O,-17.5%,
CN(C)C(=O)Oc1cc(OC(=O)N(C)C)cc(C(O)CNC(C)(C)C)c1 (stereo not given),-17.6%,
CCC(CC)(CNC(=O)CCCO)c1cccc(OC)c1,16.7%,
[N-]=[N+]=CC(=O)OC[C@H](N)C(=O)O,5.02%,
NC(=O)OCCCc1ccccc1,-0.565%,
C#C[C@]1(O)C=C[C@@H]2[C@@H]3CCC4=CC(=O)CC[C@@H]4[C@H]3CC[C@@]21CC,-3.53%,
CC(=CCCC1=CCC(C2=CC(=O)OC2O)OC1O)CCC1=C(C)CCCC1(C)C (stereo not given),16.4%,
COC(C)(C)CCCC(C)C/C=C/C(C)=C/C(=O)OC(C)C (stereo not given),-11.9%,
COc1cc(N)c(Cl)cc1C(=O)NC1CN2CCC1CC2 (stereo not given),10.7%,
Oc1ccccc1-c1ccccc1,10%,

Structure (SMILES),activation,Potency
CC[N+]1(CC)CCC(OC(=O)C(O)(c2ccccc2)c2ccccc2)C1 (stereo not given),-15.3%,
COP(=S)(OC)SCN1C(=O)c2ccccc2C1=O,,21.9 µM (active)
COC(=O)C(Cl)C(=O)OC,-13.4%,
C=C1CC[C@@]2(O)[C@H]3Cc4ccc(O)c5c4[C@@]2(CCN3CC2CC2)[C@H]1O5,6.21%,
Oc1ccc2[nH]cc(CCCCN3CC=C(c4ccccc4)CC3)c2c1,22%,
CN(C)CCc1c[nH]c2cccc(O)c12,15.3%,
N[C@@H](Cc1ccc(Oc2cc(I)c(O)c(I)c2)c(I)c1)C(=O)O,11.7%,
O=C1NCN(c2ccccc2)C12CCN(CCCOc1ccc(F)cc1)CC2,0.837%,
CC(C)[N+](C)(CCC(C(N)=O)(c1ccccc1)c1ccccc1)C(C)C,27.7%,
O=[N+]([O-])c1ccc([As](=O)(O)O)cc1,-14.2%,
CC(Cc1ccc2c(c1)OCO2)NO (stereo not given),-3.95%,
CCCCOC(=O)c1ccccc1C(=O)OCc1ccccc1,-2.82%,
C[C@@H]1[C@@H](CC(C[C@H]2O[C@@H]3O[C@]4(C)CC[C@@H]5[C@H](C)CC[C@@H]([C@H]2C)[C@@]35OO4)C[S+](=O)([O-])c2ccc(COC(=O)N(C)C)cc2)O[C@@H]2O[C@]3(C)CC[C@H]4[C@H](C)CC[C@@H]1[C@@]24OO3 (stereo not given in full),8.23%,
OCCOc1ccccc1,-20.9%,
CS(=O)(=O)c1ccc(C(=O)C2C(=O)CCCC2=O)c([N+](=O)[O-])c1,-5.86%,
CC(C)NCC(O)c1ccc(N)c(C#N)c1 (stereo not given),1.69%,
COc1cc(CCN)cc(OC)c1OC,-6.21%,
Nc1ccc(Cl)cc1,-6.21%,
C[C@]12CC[C@H]3[C@@H](CCC4=CC(=O)CC[C@@H]43)[C@@H]1CC[C@@H]2OC(=O)CCC1CCCCC1,-13%,
CCN1CCCC1CNC(=O)C(O)(c1ccccc1)c1ccccc1 (stereo not given),-15.1%,
CC(C)=CC1C(C(=O)OCc2cccc(Oc3ccccc3)c2)C1(C)C (stereo not given),25.4%,
CC(C)c1c(CN(C)C(C)Cc2ccccc2)n(C)n(-c2ccccc2)c1=O (stereo not given),-14.2%,
CCCCCCCCCCCC[N+](C)(C)CCOc1ccccc1,,21.9 µM (active)
C[C@H]1C(=O)O[C@@H]2CCN3CC=C(COC(=O)[C@](C)(O)[C@]1(C)O)[C@H]23,-36.8%,
CC1Sc2c(C(=O)O)c(=O)c3cc(F)c(N4CCNCC4)cc3n21 (stereo not given),-8.47%,
